The results in this text go back to PubChem BioAssay AID449762 (Southern Research Specialized Biocontainment Screening …, 2010).

Each structure is given as a SMILES string. The whole screen tested about 330,000 compounds, of which about 1,900 (0.58%) were called active. Inconclusive results (about 4%) are left out. Rule as the data show it: inconclusive = inhibition above about 70% without an active follow-up result; inactive = below that. Only a sample is shown. Measured potencies and affinities stand elsewhere.

This test in a line: M. tuberculosis growth inhibition, HTS (AID 449762).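 Also: bacterial growth assessed after seven days of incubation.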 The settings on record: M. tuberculosis H37Rv growth inhibition, 7H9 media; at 25 µM; active compounds read high.
On to `COc1ccc(C)cc1NC(=O)CN1CCCC1c1ccc2c(c1)OCCCO2` (stereo unspecified), for which the inhibition was 5.61% (inactive). Consider `COc1ccc(NC(=O)CCCCCN2C(=O)c3ccccc3C2=O)c(OC)c1`, for which the inhibition is -6.73% (inactive).

Turning to `C/C(=N\Nc1ccccc1Cl)c1ccc(-n2ccnc2)cc1`, the inhibition was 58.6% (inactive). With `C/C(=N\Nc1cccc(Cl)c1)c1ccc(-n2ccnc2)cc1`, the inhibition is 0.99% (inactive). Under `COc1cccc(-c2cc(C(F)(F)F)c(C#N)c(=O)[nH]2)c1` stands -9.57% (inactive); under `Cc1csc(=Nc2ccccc2)n1Cc1ccco1`, 11.3% (inactive); under `Cn1nnnc1SCC(=O)Nc1nc2c(s1)CCCC2`, 2.88% (inactive).

`N#Cc1c(NC(=O)CSc2nnnn2C2CCCCC2)sc2c1CCCC2`: the inhibition is -13.1% (inactive). Under `Cc1ccc(N(CC(=O)NCc2ccco2)C(=O)CCC(=O)Nc2nccs2)c(C)c1` stands 1.4% (inactive); under `Cc1cc(N2CCC(C(=O)N3CCN(c4cccc(C)c4C)CC3)CC2)n2ncnc2n1`, -0.67% (inactive); under `COc1ccc(/C=C/C(=O)c2ccc(OC)cc2OC)cc1`, 58.4% (inactive). On to `COc1ccc2cc(C(=O)/C=C/c3cc(OC)c(O)c(OC)c3)ccc2c1`, for which the inhibition was 36.1% (inactive). As for `CC(=O)c1cccc(N2C(=NC(=O)CCc3ccccc3)SC3CS(=O)(=O)CC32)c1` (stereo unspecified), the figure is 1.65% (inactive); as for `Cc1ccc(S(=O)(=O)NNC(=O)CCC(=O)Nc2ccc(C)cc2C)cc1`, 5.58% (inactive); as for `COc1cc(SC)ccc1C(=O)OCC(=O)NC1CCCCC1`, -4.21% (inactive). As for `CCCCCC1CC(CC(=O)Nc2ccc([N+](=O)[O-])cc2)C(=O)O1` (stereo unspecified), the figure is 68.8% (inactive); as for `CCCCCCC1CC(CC(=O)Nc2ccc([N+](=O)[O-])cc2)C(=O)O1` (stereo unspecified), 5.26% (inactive); as for `O=C(CCNS(=O)(=O)c1ccc(F)c(Cl)c1)NCc1ccccc1F`, -9.24% (inactive). As for `O=C(COC(=O)Cc1ccsc1)NCc1ccc(Cl)cc1`, the figure is 8.12% (inactive); as for `Cc1cccc(C(=O)CC(=O)c2cc(Cl)ccc2O)c1`, 0.28% (inactive).

Consider `Cc1cc(C)c(C(=O)CC(=O)c2ccccc2Cl)c(O)c1`, for which the inhibition was 6.33% (inactive). As for `Cc1ccc(-c2nnc(SCC(=O)N/N=C/c3c(C)nn(-c4ccccc4)c3C)n2-c2ccc(C)cc2)cc1`, the figure is 5.96% (inactive); as for `COc1ccc(CCN(C)CC(O)COC(c2ccc(F)cc2)c2ccc(F)cc2)cc1OC` (stereo unspecified), 6.55% (inactive). For `CCCN1CCN(CC(O)COC(c2ccc(OC)cc2)c2ccc(OC)cc2)CC1` (stereo unspecified), the inhibition was 6.36% (inactive).

For the compound `O=C(NN1CC(C(=O)OCc2ccc(Cl)cc2Cl)CC1=O)c1ccccc1` (stereo unspecified), the inhibition is -12% (inactive). As for `O=C(c1ccc(C(=O)N2CCN(c3ccccc3F)CC2)nc1)N1CCN(c2ccccc2F)CC1`, the inhibition was -7.27% (inactive). As for `CC1(OC(=O)c2cccs2)C(=O)C=C2C=C(c3ccsc3)OC=C2C1=O` (stereo unspecified), the figure is -0.64% (inactive); as for `O=C(Nc1ccc(Cn2ccnc2)cc1)c1cccc(C(F)(F)F)c1`, 7.08% (inactive).

As to `O=C(CSC1CCCCC1)Nc1nccs1`, the inhibition is -8.08% (inactive).

Consider `CC(C)C(=O)Nc1ncc(Cc2ccccc2Cl)s1`, for which the inhibition was -0.61% (inactive).

Regarding `O=C(Nc1ncc(Cc2ccccc2Cl)s1)c1ccc([N+](=O)[O-])cc1`, the inhibition is 10.6% (inactive).

As for `COc1ccc(C(=O)OCC(=O)Nc2c(C)cccc2C)cc1`, the inhibition is 0.88% (inactive). As for `CC1CCCC(NC(=O)CSC2=Nc3ccccc3C3CC=NN23)C1C` (stereo unspecified), the figure is 11.7% (inactive); as for `Cc1cc(C)n(-c2nc(NCCCN(C)C)c3c4c(sc3n2)CCCC4)n1`, 9.07% (inactive); as for `Cc1cc(C)n(-c2nc(NCCO)c3c4c(sc3n2)CCCC4)n1`, 10.4% (inactive). `CN1CCN(/N=C/c2ccc(Br)cc2)CC1`: the inhibition was 2.12% (inactive). As for `O=C(NN=Cc1cccc([N+](=O)[O-])c1)c1cc(-c2cccnc2)nc2ccccc12`, the inhibition was 5.59% (inactive).

On to `CC1=CC(=O)C(C(C)C)=CC1=NC(=O)c1ccc(C)cc1`, for which the inhibition is 3.21% (inactive). Regarding `CC1=CC(=O)C(C(C)C)=C/C1=N/OC(=O)c1cccc([N+](=O)[O-])c1`, the inhibition is -5.41% (inactive).

Turning to `CCCOc1ccc(-c2csc3ncn(Cc4ccc(C(=O)O)cc4)c(=O)c23)cc1`, the inhibition is 11.8% (inactive). As for `CC1CCc2nc(/C(C#N)=C/c3ccncc3)sc2C1` (stereo unspecified), the inhibition is 17.6% (inactive).

With `COc1cc(/C=C(\C#N)c2nc3c(s2)CCCC3)ccc1O`, the inhibition is 67.9% (inactive).

For `O=C(NCCC(=O)N1CCN(c2ccccn2)CC1)c1ccc(Cl)cc1`, the inhibition is 9.44% (inactive). As for `CC1(C)Cc2c(cnn2-c2ccccc2)C(=O)/C1=N\NC(=O)c1ccccc1O`, the figure is 0.99% (inactive); as for `CC1(C)Cc2c(cnn2-c2ccccc2)C(=O)/C1=N\NC(=O)c1ccccc1`, 6.2% (inactive); as for `COc1cccc(C2CC(c3ccc(Br)cc3)=NN2C(=O)c2ccncc2)c1OC` (stereo unspecified), 10.4% (inactive). As for `C=C1CCC[C@]2(C)C[C@H]3OC(=O)C(CNC(C)CC)[C@H]3CC12` (stereo partly specified), the figure is 7.33% (inactive). As for `C=C1CCC[C@]2(C)C[C@H]3OC(=O)C(CNCC(C)C)[C@H]3CC12` (stereo partly specified), the figure is -0.86% (inactive). For the compound `CN(C)C(=O)c1ccc(Cl)cc1[N+](=O)[O-]`, the inhibition was -3.01% (inactive). Under `COc1ccc(S(=O)(=O)N(C)C[C@H]2Oc3c(NC(=O)NC(C)C)cccc3C(=O)N([C@H](C)CO)C[C@@H]2C)cc1` stands -6.16% (inactive); under `O=c1c2ccccc2nc2c3ccccc3c(NCCN3CCOCC3)nn12`, 7.65% (inactive); under `c1ccc(-c2csc3ncnc(NCCCN4CCOCC4)c23)cc1`, 0.1% (inactive). As to `COc1cccc(CNS(=O)(=O)c2c(C(=O)N3CCCC3)c(C)n(C)c2C)c1`, the inhibition was 3.63% (inactive). As for `COc1ccc(N2CC(C)Cn3c2nc2c3c(=O)[nH]c(=O)n2C)cc1` (stereo unspecified), the figure is -7.69% (inactive); as for `NC(=O)c1c(NC(=O)CSc2nnc(Cc3ccccc3)n2Cc2ccco2)sc2c1CCC2`, 55.7% (inactive).

Regarding `CC(=O)OCC1OC(n2ccc3ccccc32)C(OC(C)=O)C(OC(C)=O)C1OC(C)=O` (stereo unspecified), the inhibition was -6.94% (inactive). As for `CC(=O)c1cccc(OCC(=O)N2CCN(CC(=O)Nc3cccc(F)c3)CC2)c1`, the figure is -12.4% (inactive); as for `O=C(CN1CCN(S(=O)(=O)c2ccc(F)cc2)CC1)Nc1ccc(Cl)c(C(F)(F)F)c1`, 3.5% (inactive); as for `CCOc1ccccc1NC(=O)c1sc2nc(C)nc(N3CCOCC3)c2c1C`, 10.4% (inactive). With `COc1ccc(NC(=O)c2sc3nc(C)nc(N4CCOCC4)c3c2C)c(OC)c1`, the inhibition is -1.8% (inactive). Turning to `CC(C)(C)OC(=O)C[C@H]1C/C=C\C[C@H](CC(=O)N(CCO)Cc2ccccc2)C(=O)N[C@@H](c2ccccc2)COC1=O`, the inhibition was -6.06% (inactive). Under `COc1ccc(OC)c(NS(=O)(=O)Cc2ccccc2)c1` stands -14.1% (inactive); under `Cc1cc(=O)oc2c(C)c(OC(C)C(=O)NCC3CCC(C(=O)O)CC3)ccc12` (stereo unspecified), 1.04% (inactive); under `Cn1ncc(Cl)c1C(=O)Nc1nnc(C2CC2)s1`, -2.94% (inactive). As to `N#CCCN(C(=O)COC(=O)CCc1nc2ccccc2c(=O)[nH]1)c1ccc(F)cc1`, the inhibition is -3.42% (inactive). Under `N#CCCN(C(=O)COC(=O)Cc1c[nH]c2ccccc12)c1ccccc1` stands 1.58% (inactive); under `COc1ccc(NC(=O)C2CCN(S(C)(=O)=O)CC2)cc1`, -4.9% (inactive); under `O=C(CC1SC(=NCC2CCCO2)NC1=O)Nc1cccc2ccccc12` (stereo unspecified), 6.34% (inactive). `CC(Oc1ccc(Br)cc1)C(=O)NCC(C)(C)N1CCOCC1` (stereo unspecified): the inhibition was 4.22% (inactive). For the compound `COc1cccc(CC(=O)N2CCN(c3ccccc3[N+](=O)[O-])CC2)c1`, the inhibition was 5.35% (inactive). As for `CCc1nc(-c2ccc(-c3ccc(OC)cc3)nc2OC)no1`, the figure is 68.2% (inactive); as for `COc1ccc(-c2ccc(-c3noc(C)n3)c(OC)n2)cc1`, 5.33% (inactive); as for `COc1cc(OC)cc(OCC(O)Cn2ccnc2)c1` (stereo unspecified), 7.96% (inactive). Under `CCC(CC)C(=O)Nc1cc(C(=O)NCCc2ccccc2)ccc1Cl` stands 1.26% (inactive); under `Cc1ccc(NC(=O)CN2C(=O)NC(Cc3ccccc3)C2=O)c(Br)c1` (stereo unspecified), -0.06% (inactive); under `Cc1ccc(SCCC(=O)OC(C(=O)NC(N)=O)C(C)C)cc1` (stereo unspecified), -4.48% (inactive). As for `CCn1nc(C(=O)N[C@@H](CCSC)c2nc3ccccc3[nH]2)c2ccccc2c1=O`, the figure is 1.2% (inactive); as for `Cn1nc(C(=O)Nc2ccccc2N2CCCC2)c2ccccc2c1=O`, 54.7% (inactive).

Take `CCCCn1nc(C(=O)NCc2ccccc2CN2CCCC2)c2ccccc2c1=O`: the inhibition is -5.37% (inactive). In the case of `CCCn1nc(C(=O)Nc2cc(C(=O)OC)ccc2C)c2ccccc2c1=O`, the inhibition was 3.29% (inactive). Turning to `CSCC[C@H](NC(=O)c1nn(C)c(=O)c2ccccc12)c1nc2ccccc2[nH]1`, the inhibition was -4.72% (inactive). Consider `CCCn1nc(C(=O)NNC(=O)c2ccc(OC(F)F)cc2)c2ccccc2c1=O`, for which the inhibition was 3.96% (inactive).

On to `C/C(=N\NC(=O)CNC(=O)C1COc2ccccc2O1)c1ccc(Cl)cc1` (stereo unspecified), for which the inhibition was 1.09% (inactive). As for `COc1ccc(/C=C/C(=O)OCC(=O)Nc2ccc(Cl)cn2)cc1`, the figure is 10.3% (inactive); as for `CN1CC[n+]2cnc3ccccc3c21`, -2.8% (inactive); as for `CC1(C)CC(NC(=O)C2CCN(S(=O)(=O)c3ccccc3C(F)(F)F)CC2)CC(C)(C)N1`, -16.1% (inactive).

As to `COc1ccccc1C(=O)COC(=O)Cn1nc(C)c([N+](=O)[O-])c1C`, the inhibition is -2.3% (inactive). Turning to `CCc1cc(=O)oc2c3c(cc(OCC(=O)NCCN4CCOCC4)c12)OC(C)(C)CC3`, the inhibition was -4.22% (inactive). Under `c1ccc(-c2nc(-n3ccnc3)nc(-n3ccnc3)n2)cc1` stands 22.2% (inactive).

On to `c1ccc(-n2ccnc2)cc1`, for which the inhibition is 62.1% (inactive). In the case of `c1ccc(Cn2cc(-c3cccnc3)cn2)cc1`, the inhibition was 7.26% (inactive).

What is called inhibition is the relative decrease from the control value, in per cent.
